Measured values as given in PubChem BioAssay (EPA / NIEHS).
Records with an inconclusive call do not appear. Active and inactive are the calls of the source. The calls were made as follows, unless noted: active = hit-call score of the fitted dose curve at least 0.9, where 1 is the maximum; inconclusive = response in the unintended direction; inactive = score below 0.9.

What was measured:
[1] = ATG_M_19_TRANS: Attagene TRANS-FACTORIAL HepG2 Assay for M19 Transcription Factor (Internal Marker) (AID 2282974); conditions: HepG2 Attagene TRANS-FACTORIAL M19 internal marker reporter
In short: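 Measured here: internal-marker reporter transcript from HepG2 cells transfected with MRTUs, harvested at 24 h. cDNA PCR products were 6-FAM labelled by primer extension, cut with HpaI for 2 h at 37 C, and resolved by CE.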

[2] = molecular target: human Retinoic Acid Receptor gamma (RARg), RARG (gene 5916) (UniProt P13631); test: ATG_RARg_TRANS: Attagene TRANS-FACTORIAL HepG2 Assay for human Retinoic Acid Receptor gamma (RARg) (AID 2283009)
In short: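 Readout: reporter transcript levels via RT-PCR, 6-FAM primer-extension labelling, HpaI digestion and capillary electrophoresis. Cells: HepG2 carrying transfected RARg-GAL4 chimera plus UAS reporter set. Dosing 24 h; DMSO negative control.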

[3] = molecular target: Aryl hydrocarbon receptor (Homo sapiens) (UniProt P35869); test: ATG_Ahr_CIS: Attagene CIS-FACTORIAL HepG2 Assay for human Aryl Hydrocarbon Receptor (Ahr) (AID 2282930; active = hit-call score of the fitted dose curve at least 0.9, where 1 is the maximum; inactive = score below 0.9); conditions: HepG2 AhR cis-factorial reporter transcription; actives raise or lower the signal
In short: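 Read-out: reporter mRNA quantified by RT-PCR with fluorescent primer extension and capillary electrophoresis. Human HepG2 liver cells carried transfected cis-promoter reporter units and were exposed to chemical for 24 h; gain or loss fitted relative to DMSO.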

[4] = molecular target: Estrogen receptor beta (Homo sapiens) (UniProt Q92731); test: OT_ER_ERbERb_0480: Odyssey Thera (OT) 8-hour HEK293T Protein-Complementation Assay for Estrogen Receptor-beta/-beta Homodimer (AID 2283357);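 also: active means signal gain over DMSO baseline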
In short: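 Homodimerization of ER-beta LBD measured by protein-fragment complementation in HEK293T; 8 h dosing; fixed, Draq5 counterstain; fluorescence intensity gain over DMSO baseline, positive fitting direction; laser scanning cytometry.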

[5] = molecular target: Estrogen receptor beta (Homo sapiens) (UniProt Q92731); test: OT_ER_ERbERb_1440: Odyssey Thera (OT) 24-hour HEK293T Protein-Complementation Assay for Estrogen Receptor-beta/-beta Homodimer (AID 2283380);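 also: scored as signal increase over DMSO baseline for both agonists and antagonists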
In short: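 HEK293T cells stably expressing ER beta LBD (aa 310-547) homodimer fragment-complementation reporter, dosed 24 h. Cells formaldehyde-fixed, Draq5-stained; gain in nuclear (agonist) or nuclear plus cytoplasmic (antagonist) fluorescence versus DMSO read by laser scanning cytometry.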

[6] = molecular target: Peroxisome proliferator-activated receptor gamma (Homo sapiens) (UniProt P37231); test: OT_PPARg_PPARgSRC1_0480: Odyssey Thera (OT) 8-hour Protein-Complementation Assay for Peroxisome Proliferator-activated Receptor Gamma / SRC-1 Co-activator (AID 2283387);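 also: nuclear to cytoplasmic split Venus YFP fluorescence ratio reporting PPARg SRC-1 interaction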
In short: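 Protein-fragment complementation of split Venus YFP reports PPARg/SRC-1 interaction in HEK293T (transfected 48 h before treatment), exposed 8 h. Readout: N/C fluorescence ratio at 488 nm from imaging, Draq5 for segmentation, positive fit relative to DMSO.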

[7] = molecular target: Peroxisome proliferator-activated receptor gamma (Homo sapiens) (UniProt P37231); test: OT_PPARg_PPARgSRC1_1440: Odyssey Thera (OT) 24-hour Protein-Complementation Assay for Peroxisome Proliferator-activated Receptor Gamma/ SRC-1 Co-activator (AID 2283388);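 also: nuclear to cytoplasmic ratio of reconstituted Venus YFP fluorescence in fixed imaged cells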
In short: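 Readout: nuclear-to-cytoplasmic 488 nm fluorescence ratio, ≥350 cells per image, 8 images per well, after 24 h compound exposure of HEK293T expressing PPARg/SRC-1 split-YFP fusions. Activity fitted in positive direction against DMSO.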

[8] = ACEA_AR_antagonist_AUC_viability: ACEA Biosciences xCELLigence Real-Time Cell Analysis on Androgen Receptor Antagonism for Viability (AID 2283776);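 also: 22Rv1 human prostate cancer cells growing on impedance electrode plates; area under impedance growth curve at 80 h after dosing as viability; hits lower the growth signal relative to DMSO meaning cytotoxicity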
In short: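 Impedance read-out (RT-CES): area under growth curve at 80 h post-dose, loss of signal scored vs DMSO baseline. 22Rv1 cells; 8-pt 1:4 series, top 100 uM final, ≤0.5% DMSO; biological duplicate.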

[9] = molecular target: Estrogen-related receptor gamma (Homo sapiens) (UniProt P62508); test: ATG_ERRg_TRANS: Attagene TRANS-FACTORIAL HepG2 Assay for human Estrogen-Related Receptor gamma (ERRg) (AID 2282977); conditions: HepG2 Attagene TRANS reporter, ERRg transactivation;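 also: hits increase reporter signal over DMSO so potencies reflect activators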
In short: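 Readout: fluorescent reporter-mRNA fragments resolved by capillary electrophoresis after RT-PCR and HpaI cut. Cells: transiently transfected HepG2 carrying GAL4-UAS reporters driven by exogenous NR-Gal4 chimeras, dosed 24 h. Activity fitted upward relative to DMSO baseline.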

[10] = CCTE_Harrill_HTTr_CellCount_MCF7: CCTE's Cell Proliferation Assessment for the High-Throughput Transcriptomics (HTTr) Platform, Harrill Lab (AID 2284012);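 also: count of Hoechst-stained nuclei per well by high-content imaging in MCF-7 cells; cells exposed to compound for six hours; intended direction is loss of nuclei count meaning fewer cells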
In short: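 Readout: Hoechst nuclear count by high-content imaging. MCF-7, 8-point dilution series, 6 h exposure. Bidirectional fit vs DMSO baseline.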

[11] = molecular target: Bile acid receptor (Homo sapiens) (UniProt Q96RI1); test: ATG_FXR_TRANS: Attagene TRANS-FACTORIAL HepG2 Assay for Farnesoid X Receptor (FXR) (AID 2282979); conditions: HepG2 Attagene TRANS FXR-GAL4 reporter transcription;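 also: hits raise reporter mRNA above DMSO so AC50 marks FXR activation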
In short: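 Read-out: fluorescent reporter transcripts quantified by capillary electrophoresis after RT-PCR of total RNA. Source cells were HepG2 transiently carrying chimeric NR-GAL4 plus GAL4-UAS reporter units, dosed 24 h. Activity fitted upward relative to DMSO baseline.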

[12] = read-out: Human Leukocyte Antigen - DR isotype (HLADR), HLA-DRA (gene 3122); test: BSK_3C_HLADR: BioMAP Diversity Plus: 3C Assay for Human Leukocyte Antigen - DR isotype (HLADR) Biomarker Activity (AID 2283019; active = hit-call score of the fitted dose curve at least 0.9, where 1 is the maximum; inactive = score below 0.9); conditions: primary human endothelial cells (HUVEC); actives raise or lower the signal
In short: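 HUVEC, 3C stimulation, 24 h post-dose; HLA-DR by ELISA; bidirectional curve fit vs DMSO baseline; gain or loss of signal scored.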

[13] = read-out: Pselectin, SELP (gene 6403); test: BSK_4H_Pselectin: BioMAP Diversity Plus: 4H Assay for Pselectin Biomarker Activity (AID 2283026; active = hit-call score of the fitted dose curve at least 0.9, where 1 is the maximum; inactive = score below 0.9); conditions: primary human endothelial cells (HUVEC); actives raise or lower the signal
In short: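 HUVEC, 24 h chemical exposure; P-selectin read by ELISA. Bidirectional curve fit vs DMSO baseline; gain or loss of signal scored.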

[14] = read-out: serum amyloid A (SAA), SAA1 (gene 6288); test: BSK_CASM3C_SAA: BioMAP Diversity Plus: CASM3C Assay for serum amyloid A (SAA) Biomarker Activity (AID 2283049; active = hit-call score of the fitted dose curve at least 0.9, where 1 is the maximum; inactive = score below 0.9;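 also: SAA protein level quantified by ELISA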); conditions: primary human coronary artery smooth muscle cells; actives raise or lower the signal
[15] = read-out: Vascular cell adhesion molecule 1 (VCAM1), VCAM1 (gene 7412); test: BSK_CASM3C_VCAM1: BioMAP Diversity Plus: CASM3C Assay for Vascular cell adhesion molecule 1 (VCAM1) Biomarker Activity (AID 2283055; active = hit-call score of the fitted dose curve at least 0.9, where 1 is the maximum; inactive = score below 0.9;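 also: VCAM-1 protein level quantified by ELISA on the cells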); conditions: primary human coronary artery smooth muscle cells; actives raise or lower the signal
[16] = BSK_SAg_PBMCCytotoxicity: PBMC Cytotoxicity Assessment in the BioMAP Diversity Plus: SAg Assay (AID 2283093; active = hit-call score of the fitted dose curve at least 0.9, where 1 is the maximum; inactive = score below 0.9;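 also: fitted both ways against DMSO so a hit may be loss or gain of signal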;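 as to AC50: PBMC superantigen activated with SEB plus TSST-1 one hour after compound addition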); conditions: primary human HUVEC with PBMC
In short: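 PBMC viability by Alamar Blue reduction, fluorescence read at 546/580 nm after 6 h dye exposure. Cells were dosed 1 h before SEB plus TSST-1 activation (20 ng/mL final each), then held 90 h; endothelial/PBMC human co-culture.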

[17] = molecular target: Retinoic acid receptor RXR-alpha (Homo sapiens) (UniProt P19793); test: OT_NURR1_NURR1RXRa_1440: Odyssey Thera (OT) 24-hour HEK293T Protein Complementation Assay for Nurr1/retinoid X receptor (RXR) (AID 2283386)
In short: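 Fluorescence PCA read-out; HEK293T; 24 h post-dose; bait/prey fused to reporter fragments; gain-of-signal fit vs DMSO negative control.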

[18] = ACEA_AR_agonist_AUC_viability: ACEA Biosciences xCELLigence Real-Time Cell Analysis on Androgen Receptor Agonism for Viability (AID 2283775);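 as to AC50: viability read 80 hours after compound addition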
In short: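 Viability endpoint from xCELLigence impedance in 22Rv1 prostate cells at 80 h. Eight-point series, 100 uM maximum final.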

[19] = ATG_ERE_CIS: Attagene CIS-FACTORIAL HepG2 Assay for Estrogen Response Element (ERE) (AID 2282940; active = hit-call score of the fitted dose curve at least 0.9, where 1 is the maximum; inactive = score below 0.9); conditions: HepG2 ERE cis-reporter, Attagene RNA transcript; actives raise or lower the signal
In short: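 Readout: reporter mRNA induction by RT-PCR, FAM-labelled primer extension, HpaI digestion and capillary electrophoresis, 24 h after dosing transfected HepG2 cells. Endogenous transcription factors act on cis-element-regulated reporters. Gain or loss fitted against DMSO.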

[20] = molecular target: human Peroxisome Proliferator-activated Receptor delta (PPARd), PPARD (gene 5467) (UniProt Q03181); test: ATG_PPARd_TRANS: Attagene TRANS-FACTORIAL HepG2 Assay for human Peroxisome Proliferator-activated Receptor delta (PPARd) (AID 2283002)
In short: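 Read-out: reporter mRNA induction, quantified by fluorescent RT-PCR products resolved by capillary electrophoresis. Human HepG2 liver cells carried transiently transfected Gal4-UAS reporter constructs with chimeric NR-Gal4 fusions. Cells were dosed for 24 h; DMSO served as baseline.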

Measured: AC50

human Retinoic Acid Receptor gamma (RARg), RARG (gene 5916), sequence (P13631 whole entry, looked up, the tested form may be a part): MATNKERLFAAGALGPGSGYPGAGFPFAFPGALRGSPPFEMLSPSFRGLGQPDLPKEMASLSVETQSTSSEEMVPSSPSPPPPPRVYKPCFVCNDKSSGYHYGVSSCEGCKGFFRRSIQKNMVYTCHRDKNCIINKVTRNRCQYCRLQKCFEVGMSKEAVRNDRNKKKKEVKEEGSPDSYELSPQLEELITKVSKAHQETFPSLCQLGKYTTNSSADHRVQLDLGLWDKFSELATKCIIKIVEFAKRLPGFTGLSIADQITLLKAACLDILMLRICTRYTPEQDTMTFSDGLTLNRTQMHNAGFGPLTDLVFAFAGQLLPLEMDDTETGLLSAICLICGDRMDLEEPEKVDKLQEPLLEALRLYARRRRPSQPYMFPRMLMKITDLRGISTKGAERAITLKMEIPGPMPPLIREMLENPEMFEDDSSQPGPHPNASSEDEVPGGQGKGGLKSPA
Bile acid receptor (Homo sapiens), sequence (Q96RI1 whole entry, looked up, the tested form may be a part): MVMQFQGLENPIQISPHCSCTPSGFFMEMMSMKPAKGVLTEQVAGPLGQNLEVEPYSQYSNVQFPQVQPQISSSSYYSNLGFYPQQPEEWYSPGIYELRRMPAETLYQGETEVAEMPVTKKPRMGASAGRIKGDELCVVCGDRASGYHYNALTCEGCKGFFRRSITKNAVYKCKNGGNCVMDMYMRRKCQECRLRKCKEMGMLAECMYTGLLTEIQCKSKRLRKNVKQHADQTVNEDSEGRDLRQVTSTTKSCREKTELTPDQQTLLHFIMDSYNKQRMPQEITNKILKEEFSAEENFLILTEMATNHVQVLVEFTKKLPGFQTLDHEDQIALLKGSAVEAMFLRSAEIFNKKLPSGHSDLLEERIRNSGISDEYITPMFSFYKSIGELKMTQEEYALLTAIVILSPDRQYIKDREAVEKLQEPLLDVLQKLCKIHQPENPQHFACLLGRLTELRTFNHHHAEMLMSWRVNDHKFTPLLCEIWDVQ
human Peroxisome Proliferator-activated Receptor delta (PPARd), PPARD (gene 5467), sequence (Q03181 whole entry, looked up, the tested form may be a part): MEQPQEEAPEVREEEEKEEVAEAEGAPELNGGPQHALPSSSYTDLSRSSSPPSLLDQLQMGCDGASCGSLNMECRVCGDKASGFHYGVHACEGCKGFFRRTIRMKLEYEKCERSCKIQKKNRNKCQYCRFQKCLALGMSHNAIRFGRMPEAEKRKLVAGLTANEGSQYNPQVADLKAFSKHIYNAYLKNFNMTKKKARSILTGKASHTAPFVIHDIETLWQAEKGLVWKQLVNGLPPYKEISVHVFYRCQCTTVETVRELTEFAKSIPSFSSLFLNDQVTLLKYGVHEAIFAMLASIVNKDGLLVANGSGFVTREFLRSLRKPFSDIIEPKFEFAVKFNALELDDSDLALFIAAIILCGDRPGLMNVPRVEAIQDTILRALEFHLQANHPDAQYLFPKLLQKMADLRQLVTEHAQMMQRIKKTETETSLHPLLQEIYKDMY
Aryl hydrocarbon receptor (Homo sapiens), sequence (P35869 whole entry, looked up): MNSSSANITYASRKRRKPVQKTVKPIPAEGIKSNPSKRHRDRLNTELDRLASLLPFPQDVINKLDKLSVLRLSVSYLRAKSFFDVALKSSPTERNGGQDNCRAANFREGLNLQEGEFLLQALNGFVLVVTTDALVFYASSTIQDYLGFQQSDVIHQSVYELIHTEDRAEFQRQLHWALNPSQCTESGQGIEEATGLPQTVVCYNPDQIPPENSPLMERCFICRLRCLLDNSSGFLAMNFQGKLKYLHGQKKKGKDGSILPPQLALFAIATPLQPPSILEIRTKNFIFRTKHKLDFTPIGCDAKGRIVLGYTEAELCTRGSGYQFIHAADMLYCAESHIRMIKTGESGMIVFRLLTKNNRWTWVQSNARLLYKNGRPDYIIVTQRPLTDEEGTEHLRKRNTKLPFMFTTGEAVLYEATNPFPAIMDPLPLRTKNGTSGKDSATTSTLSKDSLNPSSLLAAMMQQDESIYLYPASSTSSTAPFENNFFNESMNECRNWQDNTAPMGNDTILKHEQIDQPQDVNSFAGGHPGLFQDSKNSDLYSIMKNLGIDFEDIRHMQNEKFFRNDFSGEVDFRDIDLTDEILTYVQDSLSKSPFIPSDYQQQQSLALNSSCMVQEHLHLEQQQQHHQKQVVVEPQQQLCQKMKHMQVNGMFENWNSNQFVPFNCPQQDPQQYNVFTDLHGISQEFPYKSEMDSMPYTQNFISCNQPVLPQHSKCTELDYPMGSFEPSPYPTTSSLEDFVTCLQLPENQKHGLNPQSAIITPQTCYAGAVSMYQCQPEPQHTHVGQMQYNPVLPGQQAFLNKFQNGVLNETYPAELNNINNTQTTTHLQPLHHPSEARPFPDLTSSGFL
Estrogen-related receptor gamma (Homo sapiens), sequence (P62508 whole entry, looked up, the tested form may be a part): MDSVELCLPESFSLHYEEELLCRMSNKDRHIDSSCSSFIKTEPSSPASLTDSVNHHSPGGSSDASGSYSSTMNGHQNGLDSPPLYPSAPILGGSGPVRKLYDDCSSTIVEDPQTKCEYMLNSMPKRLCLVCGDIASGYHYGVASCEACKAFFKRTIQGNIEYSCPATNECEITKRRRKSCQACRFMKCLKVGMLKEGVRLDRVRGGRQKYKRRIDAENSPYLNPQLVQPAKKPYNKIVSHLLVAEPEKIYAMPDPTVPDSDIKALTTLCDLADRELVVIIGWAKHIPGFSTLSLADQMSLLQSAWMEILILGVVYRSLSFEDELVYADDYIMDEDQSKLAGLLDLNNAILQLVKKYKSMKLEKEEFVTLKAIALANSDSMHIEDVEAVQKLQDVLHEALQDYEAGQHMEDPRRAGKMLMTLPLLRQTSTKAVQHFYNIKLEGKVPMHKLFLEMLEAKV
Estrogen receptor beta (Homo sapiens), sequence (Q92731 whole entry, looked up, the tested form may be a part): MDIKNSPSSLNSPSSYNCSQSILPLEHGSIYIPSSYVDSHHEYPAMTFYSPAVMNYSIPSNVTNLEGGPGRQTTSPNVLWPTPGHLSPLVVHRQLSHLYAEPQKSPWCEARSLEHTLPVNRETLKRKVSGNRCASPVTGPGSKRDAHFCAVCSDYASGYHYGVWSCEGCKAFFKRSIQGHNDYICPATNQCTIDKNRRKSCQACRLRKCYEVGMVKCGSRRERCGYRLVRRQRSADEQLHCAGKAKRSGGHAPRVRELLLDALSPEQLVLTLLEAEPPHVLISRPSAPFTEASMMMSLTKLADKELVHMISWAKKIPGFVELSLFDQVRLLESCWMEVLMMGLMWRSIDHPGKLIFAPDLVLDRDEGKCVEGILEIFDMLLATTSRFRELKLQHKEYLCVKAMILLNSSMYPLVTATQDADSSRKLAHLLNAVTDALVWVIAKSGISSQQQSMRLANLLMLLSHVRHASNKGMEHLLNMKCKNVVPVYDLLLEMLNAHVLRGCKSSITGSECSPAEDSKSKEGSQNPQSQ
Peroxisome proliferator-activated receptor gamma (Homo sapiens), sequence (P37231 whole entry, looked up, the tested form may be a part): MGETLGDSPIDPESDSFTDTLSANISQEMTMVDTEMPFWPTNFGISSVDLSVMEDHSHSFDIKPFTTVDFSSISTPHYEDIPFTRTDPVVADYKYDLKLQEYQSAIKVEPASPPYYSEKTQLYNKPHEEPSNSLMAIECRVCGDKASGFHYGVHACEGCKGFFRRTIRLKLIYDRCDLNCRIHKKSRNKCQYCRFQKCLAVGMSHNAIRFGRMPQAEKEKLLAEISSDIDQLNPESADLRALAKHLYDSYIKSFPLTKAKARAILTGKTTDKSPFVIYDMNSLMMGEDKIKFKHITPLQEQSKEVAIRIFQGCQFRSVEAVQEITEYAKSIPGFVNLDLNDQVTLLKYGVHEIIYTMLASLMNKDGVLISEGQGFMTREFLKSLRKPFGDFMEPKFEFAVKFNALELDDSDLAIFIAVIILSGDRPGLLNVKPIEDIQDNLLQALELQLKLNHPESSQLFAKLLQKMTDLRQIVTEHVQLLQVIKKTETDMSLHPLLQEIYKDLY
Retinoic acid receptor RXR-alpha (Homo sapiens), sequence (P19793 whole entry, looked up, the tested form may be a part): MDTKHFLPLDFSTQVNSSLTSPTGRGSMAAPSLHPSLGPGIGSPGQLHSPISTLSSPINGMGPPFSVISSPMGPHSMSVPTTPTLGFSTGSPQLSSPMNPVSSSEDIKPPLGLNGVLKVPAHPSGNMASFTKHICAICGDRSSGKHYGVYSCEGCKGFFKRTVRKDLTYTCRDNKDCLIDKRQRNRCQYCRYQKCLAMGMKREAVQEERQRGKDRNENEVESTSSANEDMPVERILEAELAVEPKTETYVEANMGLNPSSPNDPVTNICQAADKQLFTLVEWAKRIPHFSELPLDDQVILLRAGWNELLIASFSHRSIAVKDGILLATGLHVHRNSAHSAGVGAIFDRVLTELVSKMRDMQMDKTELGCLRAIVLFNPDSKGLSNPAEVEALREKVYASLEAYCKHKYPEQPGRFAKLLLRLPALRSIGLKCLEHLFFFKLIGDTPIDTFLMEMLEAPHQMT

CCCCCCCC#N
inactive: [1] | [2]

CCCN[C@H]1CCc2nc(N)sc2C1
inactive: [3]

CC(=O)CCc1ccccc1
inactive: [1]

Cc1ccccc1S(=O)(=O)O
inactive: [4] | [5]

CC1=NN(c2cc(Cl)c(S(=O)(=O)O)cc2Cl)C(=O)C1N=Nc1ccc(S(=O)(=O)O)cc1 (configuration not stated)
inactive: [3] | [6] | [7] | [8]

CN(C)CCCN1c2ccccc2CCc2ccc(Cl)cc21
inactive: [3] | [9] | [10]

C=CC(C)(CCC=C(C)C)OC(=O)c1ccccc1 (configuration not stated)
inactive: [11]

CCCCCCCCCCC1CO1 (configuration not stated)
inactive: [3] | [14]
active: [12] 28.6 µM | [13] 33.3 µM | [15] 3.97 µM | [16] 29.5 µM

CO[Si](CCCNCCN)(OC)OC
inactive: [4] | [5] | [6] | [7] | [8]

COC(=O)[C@]1(C)CCC[C@@]2(C)[C@H]1CC=C1C=C(C(C)C)CC[C@@H]12
inactive: [2] | [4] | [5] | [17]
active: [11] 33 µM | [18] 0.333 µM

C1=CCC=C1
inactive: [3] | [18] | [8]

Clc1ccccn1
inactive: [1] | [11] | [2] | [10]

CCCCCCC1CCC(=O)O1 (configuration not stated)
inactive: [19] | [2] | [5] | [6] | [7] | [18] | [8]

CN(C)c1ccc(C(c2ccccc2)c2ccc(N(C)C)cc2)cc1
active: [12] 9.37 µM | [13] 7.46 µM
inactive: [3] | [1] | [9] | [14] | [15] | [16]

CC/C=C\CC1=C(C)CCC1=O
inactive: [3] | [1] | [9]

OCCN(CCO)c1cccc(Cl)c1
inactive: [3]

CC1=C(CC=O)C(C)(C)CCC1
inactive: [3]

COC(=O)CCSCCC(=O)OC
inactive: [1] | [9] | [11] | [2]

Cc1cccnc1
inactive: [3] | [1] | [9] | [12] | [13] | [14] | [15] | [16] | [4] | [5] | [17] | [6] | [7] | [8]

CCCOCCC
inactive: [19] | [2]

O=C(c1ccccc1)c1ccccc1O
active: [4] 50 µM
inactive: [9] | [5] | [6] | [7] | [18] | [8]

Cc1ccccc1S(N)(=O)=O
inactive: [20]

Cc1cc(-n2nc3ccc(Cl)cc3n2)c(O)c(C(C)(C)C)c1
inactive: [9] | [11] | [12] | [13] | [14] | [15] | [16]

CC(C)=CCOC(=O)c1ccccc1
inactive: [1] | [9] | [20]

O=C(O)c1cc(Cl)cc(Cl)c1O
active: [3] 79 µM
inactive: [9] | [10]

COc1ccccc1OCC(O)CO (configuration not stated)
inactive: [3] | [1] | [20]
